Columns and labels:
Assay in all cases: log2 ratio of Biotin-Ahx-Ub-VS probe labelling (fragment/DMSO); higher = less target engagement (more negative = stronger competition), active = hit call of the paper (q ≤ 0.05, log2 ratio ≤ -1)
Details in all cases: compound concentration: 200 uM; treatment time: 3 h
[1] = target: USP34 (UniProt Q70CQ2)
Procedure, shortened: (§1)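 Using Biotin-Ahx-Ub-VS at 0.5 µM final for 1 h, DUBs were labelled in HEK293T lysate (495 µg per sample) that had first been treated in triplicate with fragment at 200 µM or vehicle for 3 h. NeutrAvidin enrichment, LysC and trypsin digestion and diaPASEF LC-MS/MS followed. Spectronaut label-free quantities were global-median-normalised. Values are average log2 fragment/vehicle ratios by unpaired t-test, using proteins with ≥2 unique peptides.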

[2] = target: T1, USP36 (UniProt Q9P275)
T1 sequence (whole entry): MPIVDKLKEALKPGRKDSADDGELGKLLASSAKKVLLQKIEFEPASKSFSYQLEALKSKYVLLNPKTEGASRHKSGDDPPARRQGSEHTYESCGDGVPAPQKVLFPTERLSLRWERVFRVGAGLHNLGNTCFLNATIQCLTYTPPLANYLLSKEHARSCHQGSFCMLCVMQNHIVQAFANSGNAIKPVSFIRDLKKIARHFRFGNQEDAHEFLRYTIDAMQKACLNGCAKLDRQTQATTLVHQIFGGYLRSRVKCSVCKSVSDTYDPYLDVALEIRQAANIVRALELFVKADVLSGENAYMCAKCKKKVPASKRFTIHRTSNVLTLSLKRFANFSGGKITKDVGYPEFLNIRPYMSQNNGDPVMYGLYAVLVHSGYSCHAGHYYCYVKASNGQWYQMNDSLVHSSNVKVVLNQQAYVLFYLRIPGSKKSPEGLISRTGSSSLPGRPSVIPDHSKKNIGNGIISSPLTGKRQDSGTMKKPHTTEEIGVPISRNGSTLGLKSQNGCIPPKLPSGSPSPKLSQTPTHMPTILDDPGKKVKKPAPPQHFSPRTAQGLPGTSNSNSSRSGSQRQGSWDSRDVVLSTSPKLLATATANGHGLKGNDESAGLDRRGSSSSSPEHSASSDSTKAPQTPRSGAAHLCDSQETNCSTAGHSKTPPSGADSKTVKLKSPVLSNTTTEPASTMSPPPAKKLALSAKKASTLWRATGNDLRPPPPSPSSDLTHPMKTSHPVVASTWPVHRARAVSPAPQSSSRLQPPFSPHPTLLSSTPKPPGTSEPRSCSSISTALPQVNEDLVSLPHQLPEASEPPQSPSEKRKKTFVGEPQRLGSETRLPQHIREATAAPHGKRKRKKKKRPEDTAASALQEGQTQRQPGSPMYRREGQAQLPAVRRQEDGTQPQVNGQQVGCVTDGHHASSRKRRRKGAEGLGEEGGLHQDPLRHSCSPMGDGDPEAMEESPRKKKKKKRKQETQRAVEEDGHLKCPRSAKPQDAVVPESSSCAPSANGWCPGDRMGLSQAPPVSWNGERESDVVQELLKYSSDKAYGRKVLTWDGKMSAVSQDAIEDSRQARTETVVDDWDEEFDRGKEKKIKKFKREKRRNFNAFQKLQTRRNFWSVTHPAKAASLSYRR
Procedure, shortened: as §1

[3] = target: T2, USP38 (UniProt Q8NB14)
T2 sequence (whole entry): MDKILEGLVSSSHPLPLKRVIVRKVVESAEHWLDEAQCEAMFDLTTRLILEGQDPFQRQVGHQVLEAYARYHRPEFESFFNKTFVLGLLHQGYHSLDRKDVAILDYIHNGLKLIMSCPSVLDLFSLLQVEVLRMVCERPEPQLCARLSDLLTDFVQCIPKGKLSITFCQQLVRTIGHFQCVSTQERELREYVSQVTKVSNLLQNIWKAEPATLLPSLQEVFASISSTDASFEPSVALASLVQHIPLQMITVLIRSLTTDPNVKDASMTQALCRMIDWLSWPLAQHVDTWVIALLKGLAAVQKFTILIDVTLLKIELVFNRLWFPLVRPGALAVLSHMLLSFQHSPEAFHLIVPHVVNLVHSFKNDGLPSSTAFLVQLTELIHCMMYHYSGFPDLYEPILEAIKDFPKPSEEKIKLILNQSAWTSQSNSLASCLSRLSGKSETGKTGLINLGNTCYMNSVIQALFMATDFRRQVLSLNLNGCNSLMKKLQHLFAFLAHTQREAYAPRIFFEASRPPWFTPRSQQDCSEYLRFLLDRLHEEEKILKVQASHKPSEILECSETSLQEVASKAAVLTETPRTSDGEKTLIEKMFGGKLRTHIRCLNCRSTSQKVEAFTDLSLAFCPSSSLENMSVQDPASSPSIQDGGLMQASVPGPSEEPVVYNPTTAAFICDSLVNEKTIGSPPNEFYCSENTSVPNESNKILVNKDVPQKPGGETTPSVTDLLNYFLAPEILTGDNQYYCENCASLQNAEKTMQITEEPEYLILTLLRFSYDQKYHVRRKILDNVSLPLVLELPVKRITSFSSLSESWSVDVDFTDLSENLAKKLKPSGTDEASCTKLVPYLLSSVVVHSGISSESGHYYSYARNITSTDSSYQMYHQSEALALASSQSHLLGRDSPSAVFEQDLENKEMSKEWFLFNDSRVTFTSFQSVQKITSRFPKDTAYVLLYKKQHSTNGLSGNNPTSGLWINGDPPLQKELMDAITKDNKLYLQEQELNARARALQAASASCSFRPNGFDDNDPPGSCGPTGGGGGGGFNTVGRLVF
Procedure, shortened: as §1

[4] = target: T3, USP39 (UniProt Q53GS9)
T3 sequence (whole entry): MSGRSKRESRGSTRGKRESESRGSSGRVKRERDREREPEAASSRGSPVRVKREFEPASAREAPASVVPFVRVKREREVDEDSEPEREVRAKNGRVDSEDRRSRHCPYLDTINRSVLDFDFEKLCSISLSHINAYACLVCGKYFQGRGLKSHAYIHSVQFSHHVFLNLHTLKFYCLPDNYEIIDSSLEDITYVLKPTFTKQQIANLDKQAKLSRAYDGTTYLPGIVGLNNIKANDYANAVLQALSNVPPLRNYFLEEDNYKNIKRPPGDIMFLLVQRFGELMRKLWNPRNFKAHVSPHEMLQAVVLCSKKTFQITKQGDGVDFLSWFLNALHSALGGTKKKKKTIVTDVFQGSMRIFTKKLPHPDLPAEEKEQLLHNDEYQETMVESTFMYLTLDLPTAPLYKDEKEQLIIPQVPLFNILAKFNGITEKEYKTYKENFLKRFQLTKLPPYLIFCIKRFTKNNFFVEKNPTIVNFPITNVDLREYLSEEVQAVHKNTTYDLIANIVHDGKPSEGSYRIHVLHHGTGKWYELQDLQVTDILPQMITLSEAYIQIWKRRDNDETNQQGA
Procedure, shortened: as §1

[5] = target: T4, USP4 (UniProt Q13107)
T4 sequence (whole entry): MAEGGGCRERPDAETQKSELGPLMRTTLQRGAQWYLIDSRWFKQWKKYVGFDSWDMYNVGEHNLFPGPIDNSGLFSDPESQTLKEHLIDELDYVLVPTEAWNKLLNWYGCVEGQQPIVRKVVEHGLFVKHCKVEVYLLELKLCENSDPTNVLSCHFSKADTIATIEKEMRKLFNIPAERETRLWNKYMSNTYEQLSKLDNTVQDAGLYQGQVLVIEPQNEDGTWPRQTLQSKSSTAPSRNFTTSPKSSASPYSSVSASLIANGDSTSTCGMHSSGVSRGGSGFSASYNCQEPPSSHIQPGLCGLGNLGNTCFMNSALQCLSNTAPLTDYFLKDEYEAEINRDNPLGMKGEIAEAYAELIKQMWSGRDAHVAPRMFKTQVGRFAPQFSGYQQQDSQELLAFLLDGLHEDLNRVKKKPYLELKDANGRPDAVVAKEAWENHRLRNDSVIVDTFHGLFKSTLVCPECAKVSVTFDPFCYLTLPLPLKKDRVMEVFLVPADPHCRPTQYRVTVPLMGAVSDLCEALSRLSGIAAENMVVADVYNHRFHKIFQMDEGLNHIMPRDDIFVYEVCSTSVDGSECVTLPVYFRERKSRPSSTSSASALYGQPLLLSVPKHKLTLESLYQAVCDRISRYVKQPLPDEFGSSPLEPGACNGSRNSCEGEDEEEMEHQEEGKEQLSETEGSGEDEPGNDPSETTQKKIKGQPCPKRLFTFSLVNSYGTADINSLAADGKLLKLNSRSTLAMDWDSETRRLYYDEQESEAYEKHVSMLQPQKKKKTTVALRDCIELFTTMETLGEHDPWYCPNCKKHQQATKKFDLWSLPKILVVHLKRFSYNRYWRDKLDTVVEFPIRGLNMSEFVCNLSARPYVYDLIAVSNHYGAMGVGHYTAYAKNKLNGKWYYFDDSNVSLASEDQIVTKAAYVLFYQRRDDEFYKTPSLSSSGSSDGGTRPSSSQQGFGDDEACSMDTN
Procedure, shortened: as §1

Measured: log2 ratio of Biotin-Ahx-Ub-VS probe labelling

Sequence of USP34 (Q70CQ2 whole entry, the tested form may be a part): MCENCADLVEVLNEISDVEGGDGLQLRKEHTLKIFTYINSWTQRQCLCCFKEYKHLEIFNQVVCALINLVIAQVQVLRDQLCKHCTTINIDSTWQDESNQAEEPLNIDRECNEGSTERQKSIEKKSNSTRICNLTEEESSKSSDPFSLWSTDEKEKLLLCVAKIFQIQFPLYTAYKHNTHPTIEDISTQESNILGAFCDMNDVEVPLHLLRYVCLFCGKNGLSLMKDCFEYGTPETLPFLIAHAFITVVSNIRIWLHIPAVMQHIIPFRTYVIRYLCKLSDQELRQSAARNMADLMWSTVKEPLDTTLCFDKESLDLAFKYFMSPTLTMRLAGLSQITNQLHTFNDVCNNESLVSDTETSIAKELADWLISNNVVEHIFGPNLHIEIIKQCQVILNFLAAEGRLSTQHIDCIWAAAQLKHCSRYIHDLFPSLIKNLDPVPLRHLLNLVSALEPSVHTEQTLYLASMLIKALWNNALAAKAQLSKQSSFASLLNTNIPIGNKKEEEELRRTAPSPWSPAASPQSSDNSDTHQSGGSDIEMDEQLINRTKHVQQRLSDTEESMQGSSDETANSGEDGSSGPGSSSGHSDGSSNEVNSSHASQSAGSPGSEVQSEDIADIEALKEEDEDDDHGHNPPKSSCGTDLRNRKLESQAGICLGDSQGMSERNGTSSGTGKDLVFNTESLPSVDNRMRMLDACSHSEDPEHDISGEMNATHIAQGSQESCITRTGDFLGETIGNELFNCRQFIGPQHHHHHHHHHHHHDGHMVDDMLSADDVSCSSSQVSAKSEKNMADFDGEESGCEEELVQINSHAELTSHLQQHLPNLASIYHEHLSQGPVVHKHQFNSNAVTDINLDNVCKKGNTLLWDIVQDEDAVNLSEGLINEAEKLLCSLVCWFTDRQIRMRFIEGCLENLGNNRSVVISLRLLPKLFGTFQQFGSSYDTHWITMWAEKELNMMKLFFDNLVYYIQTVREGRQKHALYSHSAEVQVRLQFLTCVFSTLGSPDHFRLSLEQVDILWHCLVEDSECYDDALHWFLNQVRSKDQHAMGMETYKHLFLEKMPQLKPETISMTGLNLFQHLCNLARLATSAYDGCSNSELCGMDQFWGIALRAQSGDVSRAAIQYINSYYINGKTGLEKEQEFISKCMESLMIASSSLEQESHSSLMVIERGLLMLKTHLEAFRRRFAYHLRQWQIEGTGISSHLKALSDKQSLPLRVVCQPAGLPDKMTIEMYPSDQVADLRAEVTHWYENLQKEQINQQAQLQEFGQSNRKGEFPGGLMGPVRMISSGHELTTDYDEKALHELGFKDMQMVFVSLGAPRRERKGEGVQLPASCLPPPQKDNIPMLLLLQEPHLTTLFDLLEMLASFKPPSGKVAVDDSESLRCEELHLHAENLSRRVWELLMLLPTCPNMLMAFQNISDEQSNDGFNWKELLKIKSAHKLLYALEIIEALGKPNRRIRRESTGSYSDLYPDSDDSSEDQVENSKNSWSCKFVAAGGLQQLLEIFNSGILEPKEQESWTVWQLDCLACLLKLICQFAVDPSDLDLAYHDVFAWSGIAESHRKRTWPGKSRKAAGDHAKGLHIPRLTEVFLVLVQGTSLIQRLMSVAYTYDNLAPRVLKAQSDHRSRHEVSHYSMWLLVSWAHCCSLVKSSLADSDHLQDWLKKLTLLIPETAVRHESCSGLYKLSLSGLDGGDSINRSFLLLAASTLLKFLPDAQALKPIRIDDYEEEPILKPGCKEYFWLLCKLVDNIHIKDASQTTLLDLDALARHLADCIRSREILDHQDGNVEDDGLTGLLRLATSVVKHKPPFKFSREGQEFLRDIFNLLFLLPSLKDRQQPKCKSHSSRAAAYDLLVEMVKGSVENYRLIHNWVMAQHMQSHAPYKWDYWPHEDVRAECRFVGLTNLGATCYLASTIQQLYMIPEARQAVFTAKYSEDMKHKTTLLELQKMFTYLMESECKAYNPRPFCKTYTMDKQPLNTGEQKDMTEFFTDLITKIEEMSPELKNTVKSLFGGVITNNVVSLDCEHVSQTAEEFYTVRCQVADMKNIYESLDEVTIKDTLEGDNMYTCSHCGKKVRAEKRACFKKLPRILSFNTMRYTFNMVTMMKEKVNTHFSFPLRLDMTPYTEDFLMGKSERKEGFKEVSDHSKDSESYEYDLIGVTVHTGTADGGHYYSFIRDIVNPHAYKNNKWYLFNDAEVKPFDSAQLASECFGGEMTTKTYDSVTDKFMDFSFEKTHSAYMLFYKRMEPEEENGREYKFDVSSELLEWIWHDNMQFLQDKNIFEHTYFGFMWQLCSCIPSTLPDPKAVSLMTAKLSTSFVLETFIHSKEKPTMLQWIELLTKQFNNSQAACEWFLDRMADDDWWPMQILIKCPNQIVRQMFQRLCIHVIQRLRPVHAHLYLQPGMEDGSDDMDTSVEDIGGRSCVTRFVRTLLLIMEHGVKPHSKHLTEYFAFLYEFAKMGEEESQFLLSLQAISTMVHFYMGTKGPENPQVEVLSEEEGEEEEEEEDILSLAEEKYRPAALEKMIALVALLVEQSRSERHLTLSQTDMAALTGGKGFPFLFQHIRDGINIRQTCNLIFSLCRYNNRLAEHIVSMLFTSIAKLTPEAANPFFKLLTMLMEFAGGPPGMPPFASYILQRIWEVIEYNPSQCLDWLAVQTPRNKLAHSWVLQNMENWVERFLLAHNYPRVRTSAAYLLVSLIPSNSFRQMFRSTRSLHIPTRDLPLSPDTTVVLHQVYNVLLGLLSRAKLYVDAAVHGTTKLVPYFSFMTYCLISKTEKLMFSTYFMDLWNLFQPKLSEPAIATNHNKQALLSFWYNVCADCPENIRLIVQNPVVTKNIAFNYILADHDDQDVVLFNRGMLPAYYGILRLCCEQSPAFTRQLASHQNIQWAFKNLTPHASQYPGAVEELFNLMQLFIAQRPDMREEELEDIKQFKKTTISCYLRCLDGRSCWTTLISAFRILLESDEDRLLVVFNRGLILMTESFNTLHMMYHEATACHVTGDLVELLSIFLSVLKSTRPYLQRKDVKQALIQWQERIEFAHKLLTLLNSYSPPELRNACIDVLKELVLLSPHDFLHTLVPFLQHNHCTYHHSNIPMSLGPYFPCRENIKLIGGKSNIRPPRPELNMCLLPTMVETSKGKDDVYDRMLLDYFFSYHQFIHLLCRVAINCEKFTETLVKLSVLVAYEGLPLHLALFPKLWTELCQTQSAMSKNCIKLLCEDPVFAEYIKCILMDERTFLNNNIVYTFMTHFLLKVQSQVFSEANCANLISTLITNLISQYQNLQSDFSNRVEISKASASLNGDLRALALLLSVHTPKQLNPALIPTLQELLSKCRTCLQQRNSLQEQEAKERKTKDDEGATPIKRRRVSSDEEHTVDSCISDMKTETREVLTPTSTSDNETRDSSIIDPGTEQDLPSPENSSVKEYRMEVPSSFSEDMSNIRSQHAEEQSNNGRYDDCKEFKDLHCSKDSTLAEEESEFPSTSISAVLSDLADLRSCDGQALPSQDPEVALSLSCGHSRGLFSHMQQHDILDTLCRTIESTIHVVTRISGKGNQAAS

O=C(CCl)Nc1ccccc1C(F)(F)F
inactive: [1] -0.296 | [2] 0.187 | [3] -0.0183 | [4] 0.198 | [5] -0.1
